In PubChem BioAssay (EPA / NIEHS):
Records with an inconclusive call do not appear. Where a structure was tested more than once in an assay, its records may differ in their call. Active and inactive are the calls of the source. Rule for the calls: active = hit-call score of the fitted dose curve at least 0.9, where 1 is the maximum; inconclusive = response in the unintended direction; inactive = score below 0.9.

Target: Cellular tumor antigen p53 (Homo sapiens) (UniProt P04637)
Test: TOX21_p53_BLA_p4_ratio: Tox21 HCT-116 p53 Agonism Beta-lactamase Assay, Ratio, Phase 4 (AID 2283601)
Excerpt: TOX21_p53_BLA_p4 is a cell-based, single-readout assay that uses HCT116, a human intestinal cell line, […] in a 1536-well plate.TOX21_p53_BLA_p4_ratio is an assay readout measuring reporter gene via receptor activity and designed using inducible reporter (beta lactamase induction) detected with GAL4 b-lactamase reporter gene. The signal is derived from the ratio of cleaved (ch2) to uncleaved (ch1)reporter gene substrate used as the measure of target activity.Data from the assay component TOX21_p53_BLA_p4_ratio was analyzed into 1 assay endpoint. This assay endpoint, TOX21_p53_BLA_p4_ratio, was analyzed in the positive analysis fitting direction relative to DMSO as the negative control and baseline of activity. Using a type of inducible reporter, gain-of-signal activity can be used to understand changes in the reporter gene as they relate to the gene TP53. Furthermore, this assay endpoint can be referred to as a primary readout, because this assay has produced multiple assay endpoints where this ratio serves a reporter gene function to understand target activity. To generalize the intended target to other relatable targets, this assay endpoint is annotated to the DNA binding intended target family, where the subfamily is tumor suppressor.
Thawing Method: Place 14 mL of pre-warmed thaw medium into a 15 mL of conical tub. Remove the vial of cells to be thawed from liquid nitrogen and thaw rapidly by placing at 37C in a water bath with gentle agitation for 1-2 minutes. Decontaminate the vial by wiping with 70% ethanol before opening in a biological safety cabinet. Transfer the vial contents drop-wise into 14 mL of thaw medium in a sterile 15-mL conical tub. Centrifuge cells at 900 rpm for 4 minutes and resuspend in thaw medium. Transfer contents to the T75 tissue culture flask containing Thaw Medium and place flask in a humidified 37C/5% CO2 incubator. Switch to growth medium at first passage.Propagation Method: Aspirate medium, rinse once in DPBS, add 0.25% Trypsin/EDTA and swirl to coat the cell evenly. Add an equal volume of Growth Medium to inactivate Trypsin after 2-3 minutes incubation at 37C. Centrifuge cells at 900 rpm for 4 minutes and resuspend in growth medium. Cell should be passage or fed at least twice a week.Assay Protocol: Harvest cells from culture in growth medium and resuspend in assay medium. 2.2 Dispense 4000 cells/5 uL/well into 1536-well black/clear bottom plates using a Multidrop dispenser. After the cells were incubated at 37C for 5 hours, 23 nL of compounds dissolved in DMSO were transferred to the assay plate by a PinTool resulting in a 217-fold dilution. Incubate the plates for 16 hours at 37C, 5% CO2. Add 1 uL of 6X LiveBLAzer FRET B/G (CCF4-AM) Substrate Mixture to each well using a BioRAPTR dispenser and incubate the plates at room temperature for 2 hours. Measure fluorescence intensity at 460 and 530 nm emission and 405 nm excitation by an Envision detector. Data is expressed as the ratio of 460nm/530nm emissions. Add 4 uL of Cell-titer Glo to each well using BioRAPTR and incubate the plates at room temperature for 2 hours. Measure fluorescence intensity by a VewLux plate reader.

Sequence of Cellular tumor antigen p53 (Homo sapiens) (P04637 whole entry, looked up): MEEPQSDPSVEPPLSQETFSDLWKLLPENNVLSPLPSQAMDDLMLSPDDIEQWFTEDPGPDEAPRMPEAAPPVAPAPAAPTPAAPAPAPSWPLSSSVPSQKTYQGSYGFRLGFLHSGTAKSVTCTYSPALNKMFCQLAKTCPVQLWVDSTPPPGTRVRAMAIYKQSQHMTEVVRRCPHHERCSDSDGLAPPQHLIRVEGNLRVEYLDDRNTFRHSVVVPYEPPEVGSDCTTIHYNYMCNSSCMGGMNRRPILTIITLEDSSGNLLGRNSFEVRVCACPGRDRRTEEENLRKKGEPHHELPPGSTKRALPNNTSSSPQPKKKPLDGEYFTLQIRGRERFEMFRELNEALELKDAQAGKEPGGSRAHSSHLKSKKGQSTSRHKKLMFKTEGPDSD

Row | Structure (SMILES) | outcome | AC50
1 | COc1ccc2c3c1O[C@H]1[C@H](O)CC[C@H]4[C@@H](C2)N(C)CC[C@@]341 | inactive | –
2 | CC1(C)[C@H](C(=O)O[C@H](C#N)c2cccc(Oc3ccccc3)c2)[C@@H]1C=C(Br)Br | inactive | –
3 | O=C1NCN(c2ccccc2)C12CCN(CC1COc3ccccc3O1)CC2 (stereo not given) | inactive | –
4 | NCC(O)c1cccc(O)c1 (stereo not given) | inactive | –
5 | C[C@@H]1CN(C2CCC(C#N)(c3ccc(F)cc3)CC2)CC[C@]1(C(=O)O)c1ccccc1 (stereo not given in full) | inactive | –
6 | CCOP(=S)(OCC)SC(CCl)N1C(=O)c2ccccc2C1=O (stereo not given) | inactive | –
7 | NC(=O)CN1CC(O)CC1=O (stereo not given) | inactive | –
8 | O=C(N[C@H]1N=C(c2ccccc2F)c2cccc3c2N(CC3)C1=O)c1cc2ccccc2[nH]1 | inactive | –
9 | O=[N+]([O-])C=Cc1ccccc1 | inactive | –
10 | C[C@@H]1CC[C@H]2[C@@H](C)C(=O)O[C@@H]3O[C@@]4(C)CC[C@@H]1[C@]32OO4 | inactive | –
11 | O=C(C[C@@H]1NCCC[C@H]1O)Cn1cnc2cc(Br)c(Cl)cc2c1=O | inactive | –
12 | CC(Cl)Cl | inactive | –
13 | COC1=CC(=O)O[C@@H](/C=C/c2ccccc2)C1 | inactive | –
14 | CN(C)CCc1ccc(O)cc1 | inactive | –
15 | ClC=CCCl | inactive | –
16 | O=C(CCl)C(Cl)Cl | – | 26.1 µM (active)
17 | CN[C@H]1C[C@@H](N)[C@H](O)[C@@H](O[C@@H]2O[C@H](CO)[C@H](O)[C@@H]3OC4(O[C@H]23)O[C@H](C(N)CO)[C@H](O)[C@H](O)C4O)[C@@H]1O (stereo not given in full) | inactive | –
18 | CCCN1CCC[C@@H]2Cc3[nH]ncc3C[C@H]21 | inactive | –
19 | CCCC(C)(COC(N)=O)COC(=O)NC(C)C (stereo not given) | inactive | –
20 | O=c1[nH]cc(N(CCCl)CCCl)c(=O)[nH]1 | inactive | –

Row | Structure (SMILES) | outcome | AC50
21 | c1ccc2c(c1)cc1ccc3cccc4ccc2c1c34 | – | 2.39 µM (active)
22 | C[N+]1(C)[C@@H]2CC[C@H]1CC(OC(=O)c1c[nH]c3ccccc13)C2 (stereo not given in full) | inactive | –
23 | CC1CCCC1 | inactive | –
24 | CC(N)=S | inactive | –
25 | CCCC[n+]1cccc(C)c1 | inactive | –
26 | Cc1ccc(-c2nc3ccc(C)cn3c2CC(=O)N(C)C)cc1 | inactive | –
27 | C[C@]12C/C(=C/O)C(=O)C[C@@H]1CC[C@@H]1[C@@H]2CC[C@@]2(C)[C@H]1CC[C@]2(C)O | inactive | 42.4 µM (active)
28 | C[C@@H]1O[C@@H](O[C@@H]2C=C3CC[C@@H]4[C@H](CC[C@]5(C)[C@@H](c6ccc(=O)oc6)CC[C@]45O)[C@@]3(C)CC2)[C@H](O)[C@H](O)[C@H]1O | inactive | –
29 | O=S(=O)(c1ccccc1)c1ccccc1 | inactive | –
30 | Clc1ccc(-c2ccc(Cl)c(Cl)c2Cl)c(Cl)c1Cl | inactive | –
31 | CC=Cc1ccc2c(c1)OCO2 | inactive | –
32 | CON(C)C(=O)Nc1ccc(Br)cc1 | inactive | –
33 | c1ccc2c(c1)CCNC2 | inactive | –
34 | OCC(Br)CBr (stereo not given) | inactive | –
35 | C(CCOCC1CO1)COCC1CO1 (stereo not given) | inactive | –
36 | S=C=S | inactive | –
37 | C=CC(=O)OC | inactive | –
38 | O=C(O)c1ccccn1 | inactive | –
39 | [O-][Br+2]([O-])O | inactive | –
